In PubChem BioAssay:
Activity calls are given as the source filed them.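 How the source made its calls, unless noted: active means visual image review flags a hit and inhibition of aggregation exceeds 20%; inconclusive means visual hit but inhibition at or below 20%; inactive means no hit on visual image review.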

How the values were obtained:
[1] = inhibitors of TNFa-induced NFkB p65 translocation, primary screen, imaging, HUVEC, MLSMR starter and 10KST1 sets (AID 438;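 active means inhibition above 20% together with a positive visual image hit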;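 further: compound added about 3h40 before a 20 min TNFalpha stimulation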;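 on inhibition: signal is the nuclear over cytoplasmic p65 intensity ratio per well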); settings: HUVEC TNFa-induced p65 nuclear translocation; cell count: measured here: nuclei count (cytotoxicity indicator), at 2.08 µM; inhibition: at 2 µM, stronger effect = higher value, 0% TNFa-plus-vehicle, 100% no-TNFa wells
[2] = inhibitors of mutant huntingtin aggregation, primary screen, imaging, exon1htt(103Q)mCFP cells, high-content imaging (AID 483); settings: exon1htt(103Q)mCFP cell line, aggregate imaging, at 2 µM; inhibition of aggregation: stronger effect = higher value; nuclei count: measured here: cell count, toxicity;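 further: compound exposure lasted 3 days before fixation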;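 on nuclei count: percent of the per-plate median nuclei count of sample wells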
[3] = inhibitors of E-selectin induction by TNFa, primary screen, imaging, HUVEC, immunofluorescence, MLSMR starter and 10KST1 sets (AID 487;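 active means visually confirmed hit in the image check and inhibition above 20%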;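 on inhibition: signal is fraction of cell area covered by stained E-selectin grains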;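 on nuclei count: 100% = median nuclei count of all wells on the same plate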); settings: HUVEC TNFalpha-induced E-selectin immunofluorescence imaging, at 2 µM; inhibition: stronger effect = higher value; nuclei count: measured here: cell number, toxicity
[4] = biological target: Voltage-gated potassium channel subunit beta-2 (Rattus norvegicus) (UniProt P62483); assay: KvBeta enzyme negative modulators, primary screen, biochemical, NADPH fluorescence (AID 622;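 active means fluorescence slope higher than the sample average by over 3 SD, cut at about -0.22 in these data, passing the limit was not always enough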;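 further: slope of raw intensity against log time taken from 70 to 1610 s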); settings: recombinant KvBeta, 4-cyanobenzaldehyde reduction, at 10 µM, stronger effect = higher value
[5] = biological target: Voltage-gated potassium channel subunit beta-2 (Rattus norvegicus) (UniProt P62483); assay: KvBeta positive modulators, primary screen, biochemical, NADPH fluorescence (AID 623;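 active means NADPH fluorescence slope more negative than the mean of all samples by about 3 SD, 99.7% confidence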;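 further: fluorescence intensity change per second fitted from 20 to 320 s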); settings: Recombinant KvBeta, NADPH fluorescence decrease slope, 10 min; at 10 µM; stronger effect = lower value
[6] = biological target: Alpha-2C adrenergic receptor (Homo sapiens) (UniProt P18825); assay: modulators of alpha2C/GIRK thallium flux, primary screen, cell-based, HEK293 alpha2C/GIRK1/2 (AID 624;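 active means fluorescence slope after compound addition differing from the mean of all screened samples at 99.7% confidence, in either direction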;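 further: slope of fluorescence ratio to pre-addition baseline per second over 15 to 24 s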); settings: thallium flux BTC fluorescence, at 10 µM, actives lie on both sides
[7] = inhibitors of Sendai virus-induced IRF3 signaling, primary screen, TLR/RLR signaling modifier project, cell-based, Sendai virus stimulus, luciferase, 10K MLSCN set (AID 602276;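 active means inhibition at or above 50% at 10 µM; inactive means inhibition below 50%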;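 further: firefly luciferase from ISG56 promoter only with Renilla not read in this screen; 0% = Sendai virus plus DMSO and 100% = medium plus DMSO without virus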); settings: HEK293 RL24 IRF3 luciferase reporter, at 10 µM, stronger effect = higher value
[8] = inhibitors of poly I:C-induced TLR3 signaling, primary screen, cell-based, poly I:C stimulus, luciferase, 10K MLSCN set (AID 602277;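 active means inhibition of the reporter signal at or above 50%; inactive means inhibition below 50%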); settings: HEK293-TLR3 RL24 IRF3 luciferase reporter, at 10 µM, stronger effect = higher value

Alpha-2C adrenergic receptor (Homo sapiens), sequence (P18825 whole entry, looked up): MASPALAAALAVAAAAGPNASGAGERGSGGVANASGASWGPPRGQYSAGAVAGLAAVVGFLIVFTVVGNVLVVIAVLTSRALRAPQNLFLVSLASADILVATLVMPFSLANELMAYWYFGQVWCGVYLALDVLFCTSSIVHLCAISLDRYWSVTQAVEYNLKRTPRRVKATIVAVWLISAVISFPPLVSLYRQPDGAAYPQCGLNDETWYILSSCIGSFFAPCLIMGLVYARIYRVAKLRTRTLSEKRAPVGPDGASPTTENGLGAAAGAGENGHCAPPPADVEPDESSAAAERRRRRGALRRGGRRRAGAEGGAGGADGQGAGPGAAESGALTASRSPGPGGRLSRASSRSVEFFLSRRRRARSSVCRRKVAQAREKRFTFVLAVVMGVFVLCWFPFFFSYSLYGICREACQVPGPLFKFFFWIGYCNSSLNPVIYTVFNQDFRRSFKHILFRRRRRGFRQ
Voltage-gated potassium channel subunit beta-2 (Rattus norvegicus), sequence (P62483 whole entry, looked up): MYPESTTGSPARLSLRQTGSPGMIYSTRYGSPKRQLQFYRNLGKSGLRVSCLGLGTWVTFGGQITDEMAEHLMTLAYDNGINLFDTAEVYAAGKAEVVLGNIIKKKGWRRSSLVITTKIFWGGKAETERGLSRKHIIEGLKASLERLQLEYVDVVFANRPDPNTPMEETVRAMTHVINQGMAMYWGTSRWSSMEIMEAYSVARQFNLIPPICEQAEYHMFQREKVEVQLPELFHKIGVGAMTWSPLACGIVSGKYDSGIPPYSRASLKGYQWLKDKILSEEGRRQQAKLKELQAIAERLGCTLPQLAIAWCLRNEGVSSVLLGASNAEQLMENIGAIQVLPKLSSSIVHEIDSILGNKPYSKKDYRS

Structure (SMILES) | cell count [1] | inhibition [1] | inhibition of aggregation [2] | nuclei count [2] [%] | inhibition [3] | nuclei count [3] [%] | fluorescence slope [4] | NADPH fluorescence slope [5] | slope [6] | inhibition [7] | inhibition [8]
Cc1ccccc1-n1c(=O)cc(NCc2ccc3c(c2)OCO3)[nH]c1=O | 447 | 1.6% (inactive) | 40.2% (active) | 74.9 | -155% (inactive) | 95.2 | -0.614 (inactive) | 1.9e-05 (inactive) | 0.00889 (inactive) | 16.5% (inactive) | 19.7% (inactive)
O=C(O)CC(NC(=O)c1ccccc1NC(=O)c1ccccc1)C(=O)O (stereo not drawn) | 284 | -0.3% (inactive) | 8.8% (inactive) | 111 | 22.6% (inactive) | 90 | -0.403 (inactive) | 1.9e-05 (inactive) | 0.00592 (inactive) | -6.91% (inactive) | -15.2% (inactive)
COc1ccc(OC)c(-c2nc3c(C)n[nH]c(=O)c3[nH]2)c1 | 536 | 10.3% (inactive) | 13% (inactive) | 18.1 | 9.1% (inactive) | 118 | -0.423 (inactive) | -6.2e-05 (inactive) | 0.00496 (inactive) | 8.37% (inactive) | 20.2% (inactive)
CCC1C(=O)N=C(SCC(=O)Nc2cccc3ccccc23)NC1=O (stereo not drawn) | 393 | -4% (inactive) | 3.1% (inactive) | 101 | -41.3% (inactive) | 119 | -0.564 (inactive) | -4.5e-05 (inactive) | 0.00593 (inactive) | -15.6% (inactive) | 0.719% (inactive)
COc1ccc(NC(=O)N2CCN(c3nc(-c4cccc(OC)c4)cs3)CC2)cc1 | 564 | -7.5% (inactive) | 8.8% (inactive) | 93.9 | -23.1% (inactive) | 104 | -0.478 (inactive) | -3.3e-05 (inactive) | 0.0039 (inactive) | 2.91% (inactive) | -56.5% (inactive)
CCC(C)(C(=O)NC1CCCCC1)N(Cc1ccco1)C(=O)c1ccc2c(c1)OCO2 (stereo not drawn) | 593 | -9.3% (inactive) | -2.7% (inactive) | 80.7 | 25.6% (inactive) | 95.5 | -0.423 (inactive) | -7.4e-06 (inactive) | 0.00563 (inactive) | 21.1% (inactive) | 49.5% (inactive)
CC(=O)c1cccc(NC(=O)CCOc2ccccc2)c1 | 580 | 7.4% (inactive) | 6% (inactive) | 101 | 1.3% (inactive) | 119 | -0.428 (inactive) | 4.3e-05 (inactive) | 0.00322 (inactive) | -37.6% (inactive) | -83.6% (inactive)
O=C(NCc1ccco1)c1ccccc1Nc1ccc(F)cc1 | 575 | -7.2% (inactive) | 47.6% (active) | 67.1 | -30.4% (inactive) | 103 | -0.308 (inactive) | -5e-05 (inactive) | 0.00433 (inactive) | 5.52% (inactive) | -2.76% (inactive)
O=C(CSc1nnc2c3cc(F)ccc3nc(-c3ccccc3)n12)N1CCOCC1 | 597 | 4.9% (inactive) | -0.6% (inactive) | 104 | -23.2% (inactive) | 96.3 | -0.37 (inactive) | -7.1e-06 (inactive) | 0.00625 (inactive) | -0.506% (inactive) | -0.765% (inactive)
CC(O)c1cc2c(cc1NC(=O)c1cnn3c1NC(c1ccco1)CC3C(F)(F)F)OCO2 (stereo not drawn) | 656 | 8.7% (inactive) | -12% (inactive) | 109 | -56.3% (inactive) | 98.9 | -0.583 (inactive) | 3.4e-05 (inactive) | 0.00628 (inactive) | 9.47% (inactive) | 20.2% (inactive)
COc1ccc(Cc2noc(-c3ccc(C)cc3)n2)cc1 | 488 | 12.1% (inactive) | -0.3% (inactive) | 104 | -304% (inactive) | 138 | -0.366 (inactive) | 3.7e-05 (inactive) | 0.00509 (inactive) | -38% (inactive) | -135% (inactive)
CCOC(=O)C1CCCN(C(=O)c2cc3c(=O)n4cccc(C)c4nc3n2C)C1 (stereo not drawn) | 218 | -6% (inactive) | 3.5% (inactive) | 91.5 | 75.9% (active) | 66.5 | -0.467 (inactive) | -1.3e-05 (inactive) | 0.00547 (inactive) | 17.9% (inactive) | 23.7% (inactive)
COCC(=O)N(c1ccc(C(C)C)cc1)C1C=CS(=O)(=O)C1 (stereo not drawn) | 691 | -23.8% (inactive) | 20.8% (inactive) | 129 | -55.5% (inactive) | 103 | -0.314 (inactive) | -7.6e-06 (inactive) | 0.00672 (inactive) | 7.64% (inactive) | 28.1% (inactive)
Cn1c(=O)c2c(nc(CN3CCN(Cc4ccccc4)CC3)n2Cc2cccc(Cl)c2)n(C)c1=O | 488 | -13.1% (inactive) | 6.5% (inactive) | 100 | 10.1% (inactive) | 98 | -0.562 (inactive) | -5.1e-05 (inactive) | 0.00606 (inactive) | 15.9% (inactive) | 48.7% (inactive)
Cc1ccc(NC(=O)CN(C)S(=O)(=O)c2cccc3nsnc23)cc1Cl | 711 | -16.4% (inactive) | 7.2% (inactive) | 105 | -20.4% (inactive) | 115 | -0.333 (inactive) | -4.1e-05 (inactive) | 0.00467 (inactive) | -17.3% (inactive) | 100% (active)
Cc1ccc(NC(=O)CCC(=O)O)cc1F | 381 | 9.4% (inactive) | -13.4% (inactive) | 97.1 | -10.9% (inactive) | 115 | -0.508 (inactive) | -7.1e-05 (inactive) | 0.00611 (inactive) | 16.4% (inactive) | 24.4% (inactive)
CCN(CC)S(=O)(=O)c1ccc(NC(=O)Cn2cnc3ccccc3c2=O)cc1 | 321 | -1.8% (inactive) | 15.7% (inactive) | 96 | -112% (inactive) | 108 | -0.483 (inactive) | -0.000135 (inactive) | 0.0039 (inactive) | 12.3% (inactive) | 16% (inactive)
COC(=O)N1CC(c2ccccc2)CC1=O (stereo not drawn) | 639 | -0.6% (inactive) | -22.4% (inactive) | 119 | -61.9% (inactive) | 73 | -0.47 (inactive) | -0.000268 (inactive) | 0.00505 (inactive) | 7.79% (inactive) | 16.7% (inactive)
CCOC(=O)C(NC(C)=O)(NS(=O)(=O)c1ccccc1)C(F)(F)F (stereo not drawn) | 537 | -2.4% (inactive) | 18.4% (inactive) | 88.5 | 39.5% (inactive) | 90.8 | -0.616 (inactive) | 5.2e-06 (inactive) | 0.00712 (inactive) | 10.5% (inactive) | 14.2% (inactive)
COc1cccc(-c2noc(C3CCCN(C(=O)Cc4ccccc4)C3)n2)c1 (stereo not drawn) | 276 | -2.8% (inactive) | 5.5% (inactive) | 109 | 18.4% (inactive) | 115 | -0.609 (inactive) | -8.5e-06 (inactive) | 0.00584 (inactive) | 9.8% (inactive) | 14.1% (inactive)
CCOC(=O)c1cc(-c2ccc(N)cc2)sc1N | 588 | 14.8% (inactive) | 24% (inactive) | 90.5 | 26.4% (inactive) | 100 | -0.433 (inactive) | -7.7e-05 (inactive) | 0.00189 (inactive) | -50.5% (inactive) | -117% (inactive)
COC(=O)c1ccccc1NC(=O)CC(NCc1ccccc1)C(=O)O (stereo not drawn) | 619 | -5% (inactive) | -34.3% (inactive) | 124 | -21.4% (inactive) | 116 | -0.418 (inactive) | -8.7e-06 (inactive) | 0.00289 (inactive) | -10.8% (inactive) | 16.2% (inactive)
CCc1ccc2[nH]c(=O)c(C(c3nnnn3CC3CCCO3)N3CCCc4ccccc43)cc2c1 (stereo not drawn) | 339 | -8.5% (inactive) | 12.7% (inactive) | 87.5 | 22.4% (inactive) | 97.3 | -0.422 (inactive) | -4.4e-05 (inactive) | 0.00442 (inactive) | 22.7% (inactive) | 32.6% (inactive)
Cc1oc2c(CN3CCOCC3)c(O)ccc2c(=O)c1-c1ccc(Br)cc1 | 543 | 1.4% (inactive) | 6.2% (inactive) | 105 | -0.5% (inactive) | 113 | -0.0886 (active) | 3.7e-06 (inactive) | 0.00357 (inactive) | -3.85% (inactive) | 26.2% (inactive)
C=CCn1c2ccccc2c2nnc(SCC(=O)NC(C(=O)OC)C(C)C)nc21 (stereo not drawn) | 787 | -1.4% (inactive) | 10.3% (inactive) | 104 | -83.9% (inactive) | 103 | -0.424 (inactive) | -0.000127 (inactive) | 0.00508 (inactive) | 14.6% (inactive) | 27.7% (inactive)
CCOC(=O)c1ccc(COC(=O)c2cc3ccccc3oc2=O)o1 | 607 | -1.2% (inactive) | 1.7% (inactive) | 101 | -39.1% (inactive) | 96.9 | -0.48 (inactive) | 1.6e-06 (inactive) | 0.00426 (inactive) | -6.72% (inactive) | -32.7% (inactive)
C(=N\c1c(-c2ccccc2)nc2n1CCS2)/c1ccccc1 | 594 | -22.1% (inactive) | -0.7% (inactive) | 86 | 18.8% (inactive) | 43.9 | -0.458 (inactive) | -3.7e-05 (inactive) | 0.00231 (inactive) | 0.61% (inactive) | 10.6% (inactive)
N#Cc1nc(-c2ccccc2Cl)oc1N1CCOCC1 | 332 | 5% (inactive) | 10.4% (inactive) | 96.7 | -53.5% (inactive) | 116 | -0.356 (inactive) | 3.4e-06 (inactive) | 0.00468 (inactive) | 5.17% (inactive) | -5.75% (inactive)
